Experimental data: the supplement of paper PMC13380429

Columns and labels:
[1] = test system: Vero E6 infected with SARS-CoV-2; assay: morphology score (similarity to uninfected cells); higher = more like uninfected cells; conditions: 24 h
[2] = test system: Vero E6 infected with SARS-CoV-2; assay: SARS-CoV-2 infection rate relative to infected DMSO; higher = more infection, active = 60 or less; conditions: 24 h

| Structure (SMILES) | morphology score [1] | SARS-CoV-2 infection rate [2] |
| --- | --- | --- |
| COC1(C[S@@+]([O-])c2ccccc2)CCN(CCc2c[nH]c3ccc(F)cc23)CC1 (10 µM) | -0.00604 | 102% (inactive) |
| C[C@@H]1CN([C@H]2CC[C@](C#N)(c3ccc(F)cc3)CC2)CC[C@]1(C(=O)O)c1ccccc1 [levocabastine] (10 µM) | -0.0824 | 112% (inactive) |
| CCc1nc(C(N)=O)c(Nc2ccc(N3CCC(N4CCN(C)CC4)CC3)c(OC)c2)nc1NC1CCOCC1 [gilteritinib] (0.833333 µM) | 0.272 | 91.5% (inactive) |
| COC(=O)N[C@H](C(=O)N1CCC[C@H]1c1nc(-c2ccc3c(c2)O[C@@H](c2ccccc2)n2c-3cc3cc(-c4c[nH]c([C@@H]5CCCN5C(=O)[C@@H](NC(=O)OC)C(C)C)n4)ccc32)c[nH]1)C(C)C [elbasvir] (10 µM) | -0.17 | 120% (inactive) |
| COC(=O)C(c1ccccc1)C1CCCCN1 (stereo not drawn) (10 µM) | 0.0486 | 114% (inactive) |
| Cc1onc(O)c1C[C@@H](N)C(=O)O (racemic) (10 µM) | 0.0374 | 104% (inactive) |
| Cc1cccc(C)c1OCC(=O)N[C@@H](Cc1ccccc1)[C@@H](O)C[C@H](Cc1ccccc1)NC(=O)[C@H](C(C)C)N1CCCNC1=O [lopinavir] (10 µM) | 0.184 | 105% (inactive) |
| C/C(=N\NC(=O)C(NC(=O)c1ccccc1)c1n[nH]c(=O)c2ccccc12)c1cccc(Br)c1 (stereo not drawn) (10 µM) | 0.029 | 98.5% (inactive) |
| CN/C(=N\S(=O)(=O)c1ccc(Cl)cc1)N1C[C@H](c2ccccc2)C(c2ccc(Cl)cc2)=N1 (racemic) (10 µM) | -0.133 | 114% (inactive) |
